Results: PubChem BioAssay (Tox21)
Inconclusive results are not listed. A structure can be active in one record and inactive in another. Calls of active or inactive are those of the source. Unless noted, calls come from the whole dose curve; as a rule, active = well fitted curve in the direction sought with a large enough effect in the repeat runs; inconclusive = weak or mixed curves; inactive = no such curve, though single readings can be large; an effect the other way counts as inactive or inconclusive.

How the values were obtained:
[1] = qHTS assay to identify aromatase inhibitors - cell viability counter screen (AID 743084);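 note: cells stimulated with testosterone during compound exposure; nearly all actives have a fitted effect of over 55% in size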; note: potency is the fitted concentration of half-maximal effect
[2] = target: Aryl hydrocarbon receptor (Homo sapiens) (UniProt P35869); test: qHTS assay to identify small molecule that activate the aryl hydrocarbon receptor (AhR) signaling pathway (AID 743085); note: nearly all actives have a fitted effect of over 15% in size; note: potency is the fitted concentration of half-maximal effect;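 for activation: HG2L7.5c1 human HepG2 liver cells with stably integrated DRE-driven firefly reporter; series mostly up to about 70 µM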
How it was run: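 Compounds were tested in HepG2 hepatocellular carcinoma cells harbouring a stably integrated luciferase gene under control of 20 DREs. Increased reporter signal after 24 h treatment at 37C was taken as AhR activation.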

[3] = qHTS assay to identify small molecule that activate the aryl hydrocarbon receptor (AhR) signaling pathway - cell viability counter screen (AID 743086); note: nearly all actives have a fitted effect of over 45% in size; note: potency is the fitted concentration of half-maximal effect
How it was run: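 Cytotoxicity counter screen: CellTiter-Fluor signal (30 min, 37 C) in 4000 HepG2 cells/well carrying the DRE-luciferase reporter, following 24 h compound exposure at 37 C.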

[4] = target: Peroxisome proliferator-activated receptor gamma (Homo sapiens) (UniProt P37231); test: qHTS assay to identify small molecule agonists of the peroxisome proliferator-activated receptor gamma (PPARg) signaling pathway (AID 743094; active = well fitted activation curve with a large enough effect in the signal ratio in the repeat runs, not every such curve was filed as active; the % refers to the signal ratio)
How it was run: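 GeneBLAzer PPARg UAS-bla HEK293H cells carrying a stably integrated beta-lactamase reporter were pre-incubated 5 h at 37C, then exposed to compounds in DMSO for 17 h at 37C; LiveBLAzer B/G FRET substrate was added for 1 h at room temperature and fluorescence read.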

[5] = target: Peroxisome proliferator-activated receptor gamma (Homo sapiens) (UniProt P37231); test: qHTS assay to identify small molecule antagonists of the peroxisome proliferator-activated receptor gamma (PPARg) signaling pathway (AID 743191; calls by dose curve; note: nearly all actives have a fitted effect of over 30% in size; note: potency is the fitted concentration of half-maximal effect)
How it was run: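 Beta-lactamase reporter under UAS control in HEK293H PPARg-bla cells; compound treatment 17 h at 37C. Read-out: fluorescence intensity after 1 h room-temperature incubation with LiveBLAzer B/G FRET substrate.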

[6] = qHTS assay for small molecule agonists of the antioxidant response element (ARE) signaling pathway - cell viability counter screen (AID 743203; calls by dose curve; note: nearly all actives have a fitted effect of over 55% in size; note: potency is the fitted concentration of half-maximal effect)
How it was run: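 CellSensor ARE-bla HepG2 cells, 2,000 per well, rested 5 hrs at 37C/5% CO2, then exposed to compound in DMSO for 16 hrs; viability read as CellTiter-Glo luminescence after 30 min at room temperature, in the reporter wells.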

[7] = qHTS assay for small molecule activators of the heat shock response signaling pathway - cell viability counter screen (AID 743209); note: nearly all actives have a fitted effect of over 50% in size; note: potency is the fitted concentration of half-maximal effect
How it was run: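 CellSensor HSE-bla HeLa cells, plated overnight at 37 C/5% CO2, were exposed to compounds in DMSO for 5 h at 37 C. Viability was then read in the same wells by CellTiter-Glo luminescence after 30 min at room temperature.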

[8] = target: Bile acid receptor (Homo sapiens) (UniProt Q96RI1); test: qHTS assay to identify small molecule agonists of the farnesoid-X-receptor (FXR) signaling pathway (AID 743220; active = well fitted activation curve with a large enough effect in the signal ratio in the repeat runs, not every such curve was filed as active; the % refers to the signal ratio)
How it was run: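 Beta-lactamase reporter under UAS control in GeneBLAzer FXR HEK 293T cells (5000/well) measured with LiveBLAzer FRET substrate after 2 h at room temperature. Compound exposure lasted 16 h at 37C.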

[9] = target: Vitamin D3 receptor (Homo sapiens) (UniProt P11473); test: qHTS assay to identify small molecule agonists of the vitamin D receptor (VDR) signaling pathway (AID 743222; calls by dose curve)
How it was run: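 VDR-bla cells were plated 4 h at 37C/5% CO2, then exposed to compounds in DMSO for 16 h. After LiveBLAzer B/G FRET substrate addition and 2 h at room temperature, beta-lactamase reporter fluorescence was read.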

[10] = target: Vitamin D3 receptor (Homo sapiens) (UniProt P11473); test: qHTS assay to identify small molecule antagonists of the vitamin D receptor (VDR) signaling pathway (AID 743223; active = well fitted inhibition curve with a large enough effect in the signal ratio in the repeat runs, not every such curve was filed as active; the % refers to the signal ratio; note: potency is the fitted concentration of half-maximal effect)
How it was run: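 Cells carrying a VDR-driven beta-lactamase reporter (VDR-bla) were co-treated with compound and 3 nM final 1alpha,25-dihydroxyvitamin D3 for 16 h at 37C; reporter activity was measured as FRET substrate fluorescence after 2 h at room temperature.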

[11] = qHTS assay to identify small molecule antagonists of the peroxisome proliferator-activated receptor gamma (PPARg) signaling pathway - cell viability counter screen (AID 743194); note: nearly all actives have a fitted effect of over 55% in size
How it was run: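 Viability was measured as CellTiter-Glo luminescence in GeneBLAzer PPARg UAS-bla HEK293H cells. These cells had been exposed 17 h at 37 C to compounds together with rosiglitazone at 50 nM final, with the beta-lactamase readout taken in the same wells.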

[12] = qHTS assay for small molecule activators of the heat shock response signaling pathway (AID 743210; active = well fitted activation curve with a large enough effect in the signal ratio in the repeat runs, with a control signal flat, not every such curve was filed as active; the % refers to the signal ratio; note: potency is the fitted concentration of half-maximal effect;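 for activation: HeLa cells with beta-lactamase reporter driven by heat shock elements; series mostly up to about 63 µM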)
How it was run: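 HeLa HSE-bla cells, overnight plating; cpd in DMSO 5 h, 37 C; LiveBLAzer B/G FRET substrate 2.5 h RT; fluorescence intensity read.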

[13] = qHTS assay to identify small molecule agonists of the peroxisome proliferator-activated receptor delta (PPARd) signaling pathway - cell viability counter screen (AID 743211); note: nearly all actives have a fitted effect of over 55% in size; note: potency is the fitted concentration of half-maximal effect
How it was run: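 Counter screen for cytotoxicity run in parallel with the PPARd reporter screen. Beta-lactamase reporter HEK293H cells exposed to compounds 17 h; ATP-based CellTiter-Glo luminescence quantified viability.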

[14] = target: Peroxisome proliferator-activated receptor delta (Homo sapiens) (UniProt Q03181); test: qHTS assay to identify small molecule agonists of the peroxisome proliferator-activated receptor delta (PPARd) signaling pathway (AID 743212; calls by dose curve)
How it was run: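 HEK293H PPARd-bla cells; 5 h preincubation 37 C/5% CO2; compound (DMSO) 37 C; LiveBLAzer B/G FRET substrate 2 h RT; fluorescence intensity.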

[15] = qHTS assay to identify small molecule antagonists of the peroxisome proliferator-activated receptor delta (PPARd) signaling pathway - cell viability counter screen (AID 743213); note: nearly all actives have a fitted effect of over 50% in size; note: potency is the fitted concentration of half-maximal effect
How it was run: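 Luminescence from CellTiter-Glo, added after the bla read and incubated 30 min at room temperature, gives viability of HEK293H PPARd-bla cells exposed to compounds for 17 h at 37 C with 300 nM L165041.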

[16] = target: Peroxisome proliferator-activated receptor delta (Homo sapiens) (UniProt Q03181); test: qHTS assay to identify small molecule antagonists of the peroxisome proliferator-activated receptor delta (PPARd) signaling pathway (AID 743215; active = well fitted inhibition curve with a large enough effect in the signal ratio in the repeat runs, not every such curve was filed as active; the % refers to the signal ratio;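 note: cells stimulated with agonist L165041 at 300 nM final during compound exposure; series mostly up to about 62 µM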)
How it was run: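 PPARd UAS-bla HEK293H cells were pre-incubated 5 h at 37 C, then given test compounds in DMSO plus agonist L165041 (300 nM final). After 17 h at 37 C, beta-lactamase FRET substrate was added; fluorescence read after 2 h at room temperature.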

[17] = target: Bile acid receptor (Homo sapiens) (UniProt Q96RI1); test: qHTS assay to identify small molecule antagonists of the farnesoid-X-receptor (FXR) signaling pathway (AID 743217; active = well fitted inhibition curve with a large enough effect in the signal ratio in the repeat runs, not every such curve was filed as active; the % refers to the signal ratio)
How it was run: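 FXR-UAS-bla HEK 293T cells pre-incubated 5 h at 37 °C, then exposed to compounds with chenodeoxycholic acid (50 uM final) for 16 h at 37 °C. Beta-lactamase reporter read by LiveBLAzer B/G FRET substrate fluorescence after 2 h at room temperature.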

[18] = qHTS assay to identify small molecule agonists of the farnesoid-X-receptor (FXR) signaling pathway - cell viability counter screen (AID 743218); note: nearly all actives have a fitted effect of over 45% in size; note: potency is the fitted concentration of half-maximal effect
How it was run: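 FXR-UAS-bla HEK 293T cells, plated 5 h at 37 C, were exposed to compounds for 16 h at 37 C. CellTiter-Glo was then added to the same wells as the bla readout; luminescence read after 30 min at room temperature.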

[19] = qHTS assay to identify small molecule antagonists of the farnesoid-X-receptor (FXR) signaling pathway - cell viability counter screen (AID 743221; active = well fitted cell-killing curve with a large enough effect in the repeat runs, not every such curve was filed as active; note: nearly all actives have a fitted effect of over 50% in size; note: potency is the fitted concentration of half-maximal effect)
How it was run: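 Multiplexed counter screen: viability of FXR-bla HEK 293T cells under agonist stimulation by chenodeoxycholic acid (50 uM, final) and test compound for 16 h at 37 C, measured by CellTiter-Glo luminescence in the reporter wells.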

[20] = qHTS assay for small molecule agonists of the antioxidant response element (ARE) signaling pathway (AID 743202; active = well fitted activation curve with a large enough effect in the signal ratio in the repeat runs, not every such curve was filed as active; the % refers to the signal ratio; note: potency is the fitted concentration of half-maximal effect)
How it was run: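 Quantitative high-throughput format in HepG2 cells bearing an integrated ARE-beta-lactamase reporter. Compound exposure lasted 16 h at 37 C, and fluorescence was read 2 h after adding LiveBLAzer B/G substrate at room temperature.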

Measured: Potency

Vitamin D3 receptor (Homo sapiens), sequence (P11473 whole entry, looked up): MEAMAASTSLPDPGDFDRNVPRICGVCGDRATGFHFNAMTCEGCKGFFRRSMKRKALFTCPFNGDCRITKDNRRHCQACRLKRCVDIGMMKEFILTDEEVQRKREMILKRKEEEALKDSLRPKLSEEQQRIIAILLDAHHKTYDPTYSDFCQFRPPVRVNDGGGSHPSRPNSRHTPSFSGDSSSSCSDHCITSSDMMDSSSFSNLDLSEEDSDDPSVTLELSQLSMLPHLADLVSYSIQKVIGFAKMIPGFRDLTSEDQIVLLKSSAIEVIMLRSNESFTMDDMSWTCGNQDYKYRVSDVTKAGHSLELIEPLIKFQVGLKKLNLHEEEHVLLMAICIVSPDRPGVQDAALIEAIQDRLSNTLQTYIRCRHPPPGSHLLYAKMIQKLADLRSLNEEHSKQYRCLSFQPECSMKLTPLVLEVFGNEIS
Peroxisome proliferator-activated receptor gamma (Homo sapiens), sequence (P37231 whole entry, looked up): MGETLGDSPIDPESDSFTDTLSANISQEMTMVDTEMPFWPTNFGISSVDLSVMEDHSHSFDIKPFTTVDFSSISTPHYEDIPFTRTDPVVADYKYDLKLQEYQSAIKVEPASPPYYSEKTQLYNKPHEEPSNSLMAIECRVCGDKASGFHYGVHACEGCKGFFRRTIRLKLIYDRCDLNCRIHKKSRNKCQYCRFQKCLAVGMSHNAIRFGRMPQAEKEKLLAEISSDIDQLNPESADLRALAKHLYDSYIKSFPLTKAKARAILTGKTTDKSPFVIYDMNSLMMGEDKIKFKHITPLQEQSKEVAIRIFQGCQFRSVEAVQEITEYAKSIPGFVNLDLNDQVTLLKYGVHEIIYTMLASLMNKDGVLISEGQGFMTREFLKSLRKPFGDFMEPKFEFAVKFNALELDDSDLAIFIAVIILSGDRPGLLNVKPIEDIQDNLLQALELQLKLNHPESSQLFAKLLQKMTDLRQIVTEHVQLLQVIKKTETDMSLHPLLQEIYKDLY
Aryl hydrocarbon receptor (Homo sapiens), sequence (P35869 whole entry, looked up): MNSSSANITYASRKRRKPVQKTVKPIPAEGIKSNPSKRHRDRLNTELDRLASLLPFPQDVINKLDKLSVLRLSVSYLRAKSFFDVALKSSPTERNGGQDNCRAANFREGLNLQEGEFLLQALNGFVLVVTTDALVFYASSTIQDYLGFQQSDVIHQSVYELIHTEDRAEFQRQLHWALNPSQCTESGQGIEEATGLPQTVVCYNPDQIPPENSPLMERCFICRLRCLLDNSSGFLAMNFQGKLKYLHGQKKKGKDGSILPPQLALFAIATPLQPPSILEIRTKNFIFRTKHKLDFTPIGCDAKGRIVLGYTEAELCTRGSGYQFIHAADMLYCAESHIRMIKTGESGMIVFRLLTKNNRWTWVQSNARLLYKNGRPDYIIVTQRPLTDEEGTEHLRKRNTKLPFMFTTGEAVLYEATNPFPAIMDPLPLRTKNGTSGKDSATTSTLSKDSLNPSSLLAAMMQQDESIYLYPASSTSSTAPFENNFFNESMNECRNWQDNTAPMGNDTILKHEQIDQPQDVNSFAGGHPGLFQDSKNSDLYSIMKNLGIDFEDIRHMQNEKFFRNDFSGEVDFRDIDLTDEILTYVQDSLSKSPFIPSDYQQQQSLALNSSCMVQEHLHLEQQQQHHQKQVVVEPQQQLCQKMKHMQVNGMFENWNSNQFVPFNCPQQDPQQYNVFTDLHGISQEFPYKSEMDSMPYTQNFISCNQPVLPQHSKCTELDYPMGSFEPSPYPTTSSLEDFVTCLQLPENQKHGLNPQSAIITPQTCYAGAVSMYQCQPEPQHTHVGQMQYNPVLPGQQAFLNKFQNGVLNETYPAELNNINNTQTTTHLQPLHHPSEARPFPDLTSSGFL
Bile acid receptor (Homo sapiens), sequence (Q96RI1 whole entry, looked up): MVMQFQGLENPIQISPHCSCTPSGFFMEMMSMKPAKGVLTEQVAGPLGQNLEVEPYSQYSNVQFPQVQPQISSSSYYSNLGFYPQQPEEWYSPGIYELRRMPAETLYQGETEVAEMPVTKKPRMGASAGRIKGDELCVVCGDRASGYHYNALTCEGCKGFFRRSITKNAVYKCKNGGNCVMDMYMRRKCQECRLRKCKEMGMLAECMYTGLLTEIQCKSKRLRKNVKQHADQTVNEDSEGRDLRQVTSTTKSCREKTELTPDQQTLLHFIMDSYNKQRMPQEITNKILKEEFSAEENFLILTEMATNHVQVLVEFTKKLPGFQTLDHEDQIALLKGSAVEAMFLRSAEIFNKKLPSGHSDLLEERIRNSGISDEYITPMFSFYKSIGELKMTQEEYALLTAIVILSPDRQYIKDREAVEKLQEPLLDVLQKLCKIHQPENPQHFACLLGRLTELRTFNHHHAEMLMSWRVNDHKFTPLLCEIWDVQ
Peroxisome proliferator-activated receptor delta (Homo sapiens), sequence (Q03181 whole entry, looked up): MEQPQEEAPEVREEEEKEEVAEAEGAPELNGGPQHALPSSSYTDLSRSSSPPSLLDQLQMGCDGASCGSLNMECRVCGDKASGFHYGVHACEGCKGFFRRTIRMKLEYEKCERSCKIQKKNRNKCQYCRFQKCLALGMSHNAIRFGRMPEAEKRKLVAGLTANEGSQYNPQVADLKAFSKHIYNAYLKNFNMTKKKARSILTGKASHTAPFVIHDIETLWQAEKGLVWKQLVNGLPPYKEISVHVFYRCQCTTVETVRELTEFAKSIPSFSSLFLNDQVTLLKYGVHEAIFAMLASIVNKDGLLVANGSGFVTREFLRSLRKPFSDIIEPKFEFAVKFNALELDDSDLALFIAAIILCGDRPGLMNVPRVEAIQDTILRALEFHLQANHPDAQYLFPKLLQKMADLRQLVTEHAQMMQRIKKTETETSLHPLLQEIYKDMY

CCC(Cl)C(Cl)C(Cl)CC(Cl)C(Cl)C(C)Cl (stereo not drawn)
inactive: [1] | [2] | [3] | [4] | [5] | [6] | [7] | [8] | [9] | [10]

CCCCN(CCCC)C(=O)N(CCCC)CCCC
inactive: [1] | [2] | [3] | [4] | [5] | [11] | [6] | [7] | [12] | [13] | [14] | [15] | [16] | [17] | [18] | [19] | [9]

NNc1nc(-c2ccccc2)cs1
active: [2] 9.97 µM | [5] 0.504 µM | [18] 2.52 µM
inactive: [1] | [3] | [4] | [11] | [6] | [16] | [10]

C[C@H]1[C@H]2CC[C@H]3[C@@H]4CC=C5C[C@@H](N(C)C)CC[C@]5(C)[C@H]4CC[C@]23CN1C
inactive: [1] | [2] | [3] | [4] | [5] | [20] | [6] | [7] | [12] | [15] | [17] | [18] | [8] | [19] | [9] | [10]

C=C(C)C(=O)OCC[N+](C)(C)C
active: [5] 2.18 µM
inactive: [1] | [2] | [3] | [4] | [11] | [6] | [7] | [12] | [13] | [14] | [15] | [18] | [19] | [10]

c1ccc(CSCc2ccccc2)cc1
inactive: [1] | [2] | [3] | [4] | [5] | [11] | [6] | [7] | [12] | [13] | [14] | [15] | [16] | [18] | [19] | [9] | [10]

C[C@@H]1C[C@H]2[C@@H]3CCC4=CC(=O)C=C[C@]4(C)[C@@]3(Cl)[C@@H](O)C[C@]2(C)[C@@]1(OC(=O)c1ccco1)C(=O)CCl
inactive: [1] | [2] | [3] | [4] | [5] | [7] | [16] | [19] | [9]
active: [20] 13.3 µM | [12] 31.6 µM

C1CCCC1
inactive: [1] | [2] | [3] | [4] | [5] | [11] | [6] | [7] | [12] | [13] | [15] | [18] | [19] | [9] | [10]

ON=C1CCCC1
inactive: [1] | [2] | [3] | [4] | [5] | [11] | [20] | [6] | [7] | [12] | [13] | [14] | [15] | [16] | [17] | [18] | [8] | [19] | [9] | [10]

Cc1ccc(O)c(C(C)(C)C)c1
24.5 µM (active) and inactive: [7] | [18]
active: [15] 27.5 µM | [19] 43.6 µM | [10] 13.8 µM
30.6 µM (active) and inactive: [6]
17.2 µM (active) and inactive: [1]
inactive: [2] | [4] | [5] | [11] | [12] | [14] | [16] | [9]
61 µM (active) and inactive: [3]

CC[C@H](c1ccc(O)cc1)[C@@H](CC)c1ccc(O)cc1
inactive: [1] | [2] | [3] | [4] | [7] | [14] | [15] | [16] | [8] | [19] | [9]
54.5 µM (active) and inactive: [6]
active: [5] 29.8 µM | [20] 4.22 µM | [13] 54.9 µM

CCCCCCCCCCC=O
inactive: [1] | [2] | [3] | [4] | [11] | [20] | [6] | [7] | [12] | [13] | [14] | [15] | [16] | [18] | [19] | [9] | [10]

Nc1c(Cl)cc(Cl)cc1Cl
inactive: [1] | [2] | [3] | [4] | [5] | [11] | [20] | [6] | [7] | [12] | [13] | [14] | [16] | [17] | [18] | [8] | [19] | [9]

CSc1cnc(C)cn1
inactive: [1] | [2] | [3] | [4] | [5] | [11] | [6] | [7] | [12] | [13] | [14] | [15] | [16] | [18] | [19]

CCC(C)(C)C1CCCCC1OC(C)=O (stereo not drawn)
inactive: [1] | [2] | [3] | [4] | [5] | [11] | [6] | [14] | [18] | [19]
active: [15] 54.9 µM
